About 410 (8.5%) of roughly 4,800 compounds showed an effect of 50% or more. For the sample, strong results were picked, then their nearest neighbours and some compounds at random.
tested on: Plasmodium falciparum; assay: Confirmatory screen in NF54 pLDH assay, in single point, at 2uM, 72h; format: functional, Erythrocyte; settings: timepoint 72 hour

SMILES | % Inhibition [%]
CCN1CCC(N2CCC(C(=O)NCCc3ccc(OC(F)(F)F)cc3)CC2)CC1 | 53
Cc1ccc2[nH]c(-c3cc4n(n3)CCN(c3ccnc(N)n3)C4)nc2c1C | 97
Nc1ccnc(-c2cccc3[nH]ccc23)c1 | 0
Cc1cnccc1NCCNCc1ccc(OC(C)C)c(Cl)c1 | 84
Fc1ccc(-n2cc(CNCCC3CCN(c4ccncc4)CC3)cn2)cc1 | 102
CN(c1ccccc1)c1ccc(CN2CCN([C@H]3CCNC3)CC2)cc1 | 0
O[C@@]1(c2c[nH]nn2)CCN(c2ccnc3cc(Cl)ccc23)C1 | 98
c1ccc2c(CNCCC3CCN(c4ccncc4)CC3)csc2c1 | 95
OCCN1CCC(NCCc2cc(Cl)cc(Cl)c2)CC1 | 30
CN1CCC(N(Cc2ccccc2)C(=O)c2cc3cnccc3[nH]2)CC1 | 58
NCC1(O)CCN(c2ccnc3cc(F)c(Cl)cc23)CC1 | 97
Cc1ccc(-c2cc(C(=O)NC3CCN(C4CCN(C)CC4)CC3)n[nH]2)cc1C | 102
Brc1cccc(NCCNC2CCN(Cc3cccnc3)CC2)c1 | 41
NCCCCc1c(-c2cccnc2)[nH]c2c(Cl)cc(Cl)cc12 | 75
CN(CCCc1cc(-c2ccc(F)cc2)n[nH]1)CC1CCNCC1 | 17
Cc1cnccc1N1CCCN(Cc2ccccc2OCCN2CCN(C)CC2)CC1 | 102
CCc1cc(NCCc2nc3cc(F)ccc3[nH]2)nc(-c2ccccn2)n1 | 9
CCN1CCN(c2ccc(CNCc3cccc(O)c3)cc2F)CC1 | 85
CNc1nc(C)c(-c2ccnc(Nc3cccc(S(C)(=O)=O)c3)n2)s1 | 45
Cc1cc(N2CCC(NCCc3c[nH]cn3)CC2)nc(-c2ccccc2)n1 | 11
CNc1nc(N2CCN(CC(=O)NC3CCCCC3)CC2)nc2ccccc12 | 26
CN(CCCn1ccnc1)c1ccnc2cc(Br)ccc12 | 98
Clc1ccc2[nH]c3c(c2c1)CCCC3NC1CCN(C2CCOC2)CC1 (stereo unspecified) | 96

SMILES | % Inhibition [%]
CNc1nc(C)cc(N[C@@H]2COc3ccccc3C2)n1 | 89
COc1cc2nc(NCC3(N4CCN(C)CC4)CCCC3)cc(C)c2cc1OC | 103
Nc1ccc(-c2cc(OC(F)(F)F)ccc2O)cn1 | 14
Cc1cnccc1NCCNCc1cccc(OCCCCN2CCOCC2)c1 | 95
Nc1ccc(Nc2ccc(F)cc2)c2ccncc12 | 70
COc1ccc(CNCc2cc3ccccc3[nH]2)cc1CN(C)C | 36
COc1ccc2nc3cc(Cl)ccc3c(O)c2c1 | 39
Cc1cc(O)c(Cl)cc1-c1ccc2nccc(N)c2c1 | 100
CC(C)c1ccc(CN2CCC[C@@](O)(CNCCN3CCNCC3)C2=O)cc1 | 29
CCN1C[C@H](Nc2nc(C)nc3sccc23)[C@@H](OC)C1 | 101
Cc1ccc(-c2cccc3c(C(=O)NCCCN4CCC(N5CCCCC5)CC4)cc(C)nc23)cc1 | 103
Cc1sc2nc(-c3ccccn3)nc(NCCc3nccn3C)c2c1-c1ccccc1 | 65
CN1CCC(N(C)C[C@H](Nc2ncnc3ccccc23)c2ccccc2)CC1 | 102
COC(=O)c1cn(CCNc2ccnc3cc(Cl)ccc23)cc2c(O)nnc1-2 | 103
Cc1cc(N2CCC(NC3CCNC(c4ccccc4)C3)CC2)nc(C)n1 (stereo unspecified) | 33
Clc1cccc(N2CC[C@H](CNC3CCN(Cc4ccco4)CC3)C2)c1 | 97
Cc1ccc2nccc(N3CCC(N4CCC(O)CC4)CC3)c2c1 | 12
Cn1nnc(C(=O)N2CCCCC23CCCCCC3)n1 | 59
CCN1CCN(c2ccccc2CNCCC2CCN(C)CC2)CC1 | 2
O=C(CCc1nnc(-c2ccc(-c3ccccc3)cc2)o1)NC[C@@H]1CCCN2CCCC[C@H]12 | 86
O=C(NCCNc1ccnc2ccncc12)c1ccc(C(F)(F)F)cc1 | 43
COCCNc1nc(N[C@@H](C)c2ccccc2)c2ccccc2n1 | 92
COCCN1CC[C@H](CN(C)c2ccnc3cc(Cl)ccc23)C1 | 102
